# Results taken from ChEMBL document CHEMBL2218924, “A broad activity screen in support of a chemogenomic map for kinase signalling research and drug discovery” (Biochem J, 2013).
# Experiments:
# [1] = target: T1, Ephrin type-A receptor 3 (Homo sapiens) (UniProt P29320); details: at 10 µM
# T1 sequence (whole entry): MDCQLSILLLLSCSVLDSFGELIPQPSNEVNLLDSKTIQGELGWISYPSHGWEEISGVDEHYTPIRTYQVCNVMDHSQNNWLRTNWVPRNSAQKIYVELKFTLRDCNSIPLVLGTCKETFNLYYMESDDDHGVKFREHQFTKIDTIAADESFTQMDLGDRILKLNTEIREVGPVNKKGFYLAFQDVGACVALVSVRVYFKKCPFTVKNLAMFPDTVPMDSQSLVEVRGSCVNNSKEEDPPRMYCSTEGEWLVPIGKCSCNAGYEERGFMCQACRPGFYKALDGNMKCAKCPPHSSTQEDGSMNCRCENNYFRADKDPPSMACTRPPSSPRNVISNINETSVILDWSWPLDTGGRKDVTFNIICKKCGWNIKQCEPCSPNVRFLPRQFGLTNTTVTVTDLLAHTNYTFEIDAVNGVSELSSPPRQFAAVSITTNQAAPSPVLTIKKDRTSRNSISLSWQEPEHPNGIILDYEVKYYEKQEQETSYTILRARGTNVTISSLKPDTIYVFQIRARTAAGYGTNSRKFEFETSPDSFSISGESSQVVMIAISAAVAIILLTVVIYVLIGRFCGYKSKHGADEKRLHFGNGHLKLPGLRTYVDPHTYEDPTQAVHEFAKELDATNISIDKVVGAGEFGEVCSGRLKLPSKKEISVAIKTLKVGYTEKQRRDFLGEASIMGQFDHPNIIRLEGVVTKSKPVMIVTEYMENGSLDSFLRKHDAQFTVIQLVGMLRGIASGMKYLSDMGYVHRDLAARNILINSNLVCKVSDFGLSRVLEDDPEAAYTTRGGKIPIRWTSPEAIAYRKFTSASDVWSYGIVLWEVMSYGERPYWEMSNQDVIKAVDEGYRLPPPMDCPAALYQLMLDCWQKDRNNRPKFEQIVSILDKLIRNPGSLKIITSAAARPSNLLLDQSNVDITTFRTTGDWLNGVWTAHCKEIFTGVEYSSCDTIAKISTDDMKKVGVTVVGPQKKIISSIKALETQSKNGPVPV
# [2] = target: Ephrin type-A receptor 4 (Homo sapiens) (UniProt P54764); details: at 1 µM
# [3] = target: Ephrin type-A receptor 4 (Homo sapiens) (UniProt P54764); details: at 10 µM
# [4] = target: Ephrin type-A receptor 5 (Homo sapiens) (UniProt P54756); details: at 1 µM
# [5] = target: Ephrin type-A receptor 5 (Homo sapiens) (UniProt P54756); details: at 10 µM
# [6] = target: Ephrin type-A receptor 7 (Homo sapiens) (UniProt Q15375); details: at 1 µM
# [7] = target: Ephrin type-A receptor 7 (Homo sapiens) (UniProt Q15375); details: at 10 µM
# [8] = target: T2, Ephrin type-A receptor 8 (Homo sapiens) (UniProt P29322); details: at 1 µM
# T2 sequence (whole entry): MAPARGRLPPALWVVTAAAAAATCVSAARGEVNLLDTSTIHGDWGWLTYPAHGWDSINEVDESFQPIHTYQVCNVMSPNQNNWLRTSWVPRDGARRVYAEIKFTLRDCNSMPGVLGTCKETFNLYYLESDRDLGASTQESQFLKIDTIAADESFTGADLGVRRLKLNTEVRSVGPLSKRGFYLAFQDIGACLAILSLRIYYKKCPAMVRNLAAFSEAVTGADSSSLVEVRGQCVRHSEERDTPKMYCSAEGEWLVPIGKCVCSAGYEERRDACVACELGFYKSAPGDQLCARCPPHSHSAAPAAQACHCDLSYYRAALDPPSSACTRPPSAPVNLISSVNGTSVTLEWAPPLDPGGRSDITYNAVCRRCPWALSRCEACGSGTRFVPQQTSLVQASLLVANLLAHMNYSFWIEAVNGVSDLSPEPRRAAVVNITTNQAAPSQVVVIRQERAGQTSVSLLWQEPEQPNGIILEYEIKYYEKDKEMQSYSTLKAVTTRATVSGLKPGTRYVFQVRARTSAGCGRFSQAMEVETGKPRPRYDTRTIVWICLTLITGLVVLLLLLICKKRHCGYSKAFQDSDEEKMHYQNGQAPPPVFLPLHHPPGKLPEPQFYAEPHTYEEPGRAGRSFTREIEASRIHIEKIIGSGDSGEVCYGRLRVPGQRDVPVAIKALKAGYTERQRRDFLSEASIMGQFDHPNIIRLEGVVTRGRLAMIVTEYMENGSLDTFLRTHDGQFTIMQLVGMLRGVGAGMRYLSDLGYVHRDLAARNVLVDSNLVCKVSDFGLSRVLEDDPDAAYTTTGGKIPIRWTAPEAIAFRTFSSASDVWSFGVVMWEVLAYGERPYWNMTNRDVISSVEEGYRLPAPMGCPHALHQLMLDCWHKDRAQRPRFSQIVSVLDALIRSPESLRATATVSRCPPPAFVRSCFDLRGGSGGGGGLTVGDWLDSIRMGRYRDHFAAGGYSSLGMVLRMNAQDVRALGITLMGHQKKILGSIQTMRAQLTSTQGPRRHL
# [9] = target: T2, Ephrin type-A receptor 8 (Homo sapiens); details: at 10 µM
# [10] = target: T3, Ephrin type-B receptor 1 (Homo sapiens) (UniProt P54762); details: at 1 µM
# T3 sequence (whole entry): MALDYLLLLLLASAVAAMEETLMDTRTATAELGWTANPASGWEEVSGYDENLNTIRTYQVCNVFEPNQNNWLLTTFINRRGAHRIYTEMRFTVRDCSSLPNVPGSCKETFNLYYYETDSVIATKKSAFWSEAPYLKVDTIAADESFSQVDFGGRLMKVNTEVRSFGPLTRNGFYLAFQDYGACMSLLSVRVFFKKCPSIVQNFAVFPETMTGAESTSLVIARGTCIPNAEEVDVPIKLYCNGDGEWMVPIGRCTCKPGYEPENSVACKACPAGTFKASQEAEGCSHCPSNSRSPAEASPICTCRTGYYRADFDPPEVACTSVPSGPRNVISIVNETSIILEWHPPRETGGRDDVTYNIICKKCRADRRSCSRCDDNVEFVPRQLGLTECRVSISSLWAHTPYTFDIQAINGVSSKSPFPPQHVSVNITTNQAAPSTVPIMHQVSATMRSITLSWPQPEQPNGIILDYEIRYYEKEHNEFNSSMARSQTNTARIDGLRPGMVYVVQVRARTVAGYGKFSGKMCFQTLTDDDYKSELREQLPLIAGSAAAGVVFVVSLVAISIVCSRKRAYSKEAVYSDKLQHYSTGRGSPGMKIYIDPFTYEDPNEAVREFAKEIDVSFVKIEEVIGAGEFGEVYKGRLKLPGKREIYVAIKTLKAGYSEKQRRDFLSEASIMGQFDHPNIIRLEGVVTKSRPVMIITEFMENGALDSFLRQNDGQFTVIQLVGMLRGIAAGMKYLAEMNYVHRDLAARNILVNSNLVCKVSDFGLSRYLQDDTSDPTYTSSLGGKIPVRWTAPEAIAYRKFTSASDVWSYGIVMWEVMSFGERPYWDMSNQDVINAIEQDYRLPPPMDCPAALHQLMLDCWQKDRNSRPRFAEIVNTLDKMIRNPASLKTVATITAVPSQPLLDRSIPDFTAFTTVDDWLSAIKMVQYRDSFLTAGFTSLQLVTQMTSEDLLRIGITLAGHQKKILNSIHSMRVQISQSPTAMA
# Chain of Ephrin type-A receptor 4 (Homo sapiens) (P54764 whole entry): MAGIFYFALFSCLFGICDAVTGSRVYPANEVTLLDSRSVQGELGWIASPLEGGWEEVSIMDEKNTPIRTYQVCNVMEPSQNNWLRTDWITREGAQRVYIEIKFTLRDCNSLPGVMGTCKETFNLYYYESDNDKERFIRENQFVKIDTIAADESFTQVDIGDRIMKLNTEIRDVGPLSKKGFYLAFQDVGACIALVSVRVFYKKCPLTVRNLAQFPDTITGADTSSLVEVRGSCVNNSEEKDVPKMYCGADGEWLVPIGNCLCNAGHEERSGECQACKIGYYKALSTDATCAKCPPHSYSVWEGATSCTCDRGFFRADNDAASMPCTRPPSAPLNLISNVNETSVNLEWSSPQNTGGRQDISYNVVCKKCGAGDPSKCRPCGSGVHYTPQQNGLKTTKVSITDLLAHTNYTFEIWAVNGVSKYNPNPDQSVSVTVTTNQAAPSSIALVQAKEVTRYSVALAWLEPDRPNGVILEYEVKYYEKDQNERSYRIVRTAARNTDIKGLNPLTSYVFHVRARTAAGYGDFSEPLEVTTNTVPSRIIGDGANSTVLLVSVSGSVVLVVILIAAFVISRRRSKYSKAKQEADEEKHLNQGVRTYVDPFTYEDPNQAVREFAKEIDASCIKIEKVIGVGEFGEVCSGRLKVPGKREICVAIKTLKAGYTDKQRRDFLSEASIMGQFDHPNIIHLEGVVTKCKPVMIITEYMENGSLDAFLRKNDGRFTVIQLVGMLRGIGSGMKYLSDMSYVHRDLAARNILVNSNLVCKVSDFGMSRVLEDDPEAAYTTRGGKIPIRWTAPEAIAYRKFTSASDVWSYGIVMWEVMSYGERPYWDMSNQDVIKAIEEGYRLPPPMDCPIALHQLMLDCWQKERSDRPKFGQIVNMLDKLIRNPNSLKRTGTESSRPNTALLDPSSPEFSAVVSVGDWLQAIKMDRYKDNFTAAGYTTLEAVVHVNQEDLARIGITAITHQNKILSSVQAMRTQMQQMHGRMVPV
# Chain of Ephrin type-A receptor 5 (Homo sapiens) (P54756 whole entry): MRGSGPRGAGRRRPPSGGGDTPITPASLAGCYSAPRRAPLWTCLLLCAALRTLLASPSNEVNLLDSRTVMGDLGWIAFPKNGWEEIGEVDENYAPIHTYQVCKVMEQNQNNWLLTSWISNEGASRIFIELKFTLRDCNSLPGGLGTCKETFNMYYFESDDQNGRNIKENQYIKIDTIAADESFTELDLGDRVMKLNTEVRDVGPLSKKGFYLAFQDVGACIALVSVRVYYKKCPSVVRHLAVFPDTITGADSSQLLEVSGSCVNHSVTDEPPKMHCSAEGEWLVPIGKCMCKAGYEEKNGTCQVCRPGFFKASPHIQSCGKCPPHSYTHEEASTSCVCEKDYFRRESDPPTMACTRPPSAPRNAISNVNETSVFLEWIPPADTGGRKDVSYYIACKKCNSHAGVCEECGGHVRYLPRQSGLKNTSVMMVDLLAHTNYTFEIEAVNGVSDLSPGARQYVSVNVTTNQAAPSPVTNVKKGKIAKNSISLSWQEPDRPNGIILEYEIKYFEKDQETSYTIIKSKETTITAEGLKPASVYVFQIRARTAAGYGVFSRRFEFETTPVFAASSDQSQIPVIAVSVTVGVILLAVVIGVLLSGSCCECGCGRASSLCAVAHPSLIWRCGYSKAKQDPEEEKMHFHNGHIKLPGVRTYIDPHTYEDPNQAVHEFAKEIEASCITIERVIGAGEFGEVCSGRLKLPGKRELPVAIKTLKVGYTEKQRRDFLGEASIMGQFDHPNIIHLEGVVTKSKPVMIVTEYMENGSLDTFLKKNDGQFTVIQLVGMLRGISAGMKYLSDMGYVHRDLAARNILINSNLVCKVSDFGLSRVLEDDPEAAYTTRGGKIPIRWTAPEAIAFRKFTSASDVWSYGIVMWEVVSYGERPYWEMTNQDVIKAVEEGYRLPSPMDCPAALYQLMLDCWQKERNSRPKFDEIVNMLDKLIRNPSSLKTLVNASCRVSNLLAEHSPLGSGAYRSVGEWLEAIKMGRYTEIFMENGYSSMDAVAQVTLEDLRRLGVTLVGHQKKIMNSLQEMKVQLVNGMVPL
# Chain of Ephrin type-A receptor 7 (Homo sapiens) (Q15375 28-998 limits assumed): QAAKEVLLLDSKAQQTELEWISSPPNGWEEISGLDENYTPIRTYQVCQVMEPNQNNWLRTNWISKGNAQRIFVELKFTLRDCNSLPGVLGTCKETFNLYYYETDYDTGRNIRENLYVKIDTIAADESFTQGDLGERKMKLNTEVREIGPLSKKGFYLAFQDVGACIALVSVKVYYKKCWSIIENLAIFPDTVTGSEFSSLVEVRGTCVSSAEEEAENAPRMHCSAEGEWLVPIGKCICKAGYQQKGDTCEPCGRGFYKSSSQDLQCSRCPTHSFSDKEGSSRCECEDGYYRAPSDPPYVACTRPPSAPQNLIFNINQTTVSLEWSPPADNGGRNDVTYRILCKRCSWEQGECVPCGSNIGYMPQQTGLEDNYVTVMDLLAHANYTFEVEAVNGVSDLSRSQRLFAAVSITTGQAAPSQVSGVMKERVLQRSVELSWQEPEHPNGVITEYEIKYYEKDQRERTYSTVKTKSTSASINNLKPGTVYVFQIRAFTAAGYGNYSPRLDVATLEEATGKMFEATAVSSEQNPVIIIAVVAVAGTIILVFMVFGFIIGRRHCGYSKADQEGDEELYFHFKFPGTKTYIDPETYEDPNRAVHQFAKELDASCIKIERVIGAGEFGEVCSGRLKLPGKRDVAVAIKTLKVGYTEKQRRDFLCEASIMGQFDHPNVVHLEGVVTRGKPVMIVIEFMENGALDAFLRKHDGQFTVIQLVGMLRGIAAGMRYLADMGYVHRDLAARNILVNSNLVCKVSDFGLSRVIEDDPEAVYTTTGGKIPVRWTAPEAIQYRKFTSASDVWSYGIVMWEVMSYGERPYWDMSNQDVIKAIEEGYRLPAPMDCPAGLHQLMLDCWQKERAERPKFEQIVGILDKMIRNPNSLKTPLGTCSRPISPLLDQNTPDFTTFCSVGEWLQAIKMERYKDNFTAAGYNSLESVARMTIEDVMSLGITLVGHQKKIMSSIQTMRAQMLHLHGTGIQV
smiles,measurement,setting,value
Oc1n[nH]c2nnc(-c3c(-c4ccccc4)nn4ccccc34)cc12,residual activity,[1],90%
same,residual activity,[2],96%
same,residual activity,[3],103%
same,residual activity,[4],113%
same,residual activity,[5],95%
same,residual activity,[6],94%
same,residual activity,[7],88%
same,residual activity,[8],86%
same,residual activity,[9],89%
same,residual activity,[10],97%
